These results are taken from PubChem BioAssay AID624500 (National Center for Advancing Translational Sciences (NCATS), 2012).

Molecules are shown by their SMILES. Inconclusive results are not listed. The source made the active and inactive calls. Calls follow the shape of the dose curve; as a rule, active = well fitted inhibition curve with a large enough effect; inconclusive = small, poorly fitted or top-dose-only effect; inactive = flat fitted curve, though single readings scatter.

D(3) dopamine receptor (Homo sapiens), sequence (P35462 whole entry, looked up): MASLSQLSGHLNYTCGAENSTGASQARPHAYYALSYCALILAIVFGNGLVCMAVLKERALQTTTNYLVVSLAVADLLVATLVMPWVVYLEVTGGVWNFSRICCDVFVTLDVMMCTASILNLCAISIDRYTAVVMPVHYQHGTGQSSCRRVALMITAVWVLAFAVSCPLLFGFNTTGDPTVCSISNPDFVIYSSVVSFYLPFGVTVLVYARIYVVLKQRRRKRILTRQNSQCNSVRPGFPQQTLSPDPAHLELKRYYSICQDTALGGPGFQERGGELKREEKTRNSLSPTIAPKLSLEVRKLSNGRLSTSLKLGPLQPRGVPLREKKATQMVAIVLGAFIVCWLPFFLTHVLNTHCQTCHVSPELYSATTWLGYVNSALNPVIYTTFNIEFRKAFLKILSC

The test has as its target D(3) dopamine receptor (Homo sapiens) (UniProt P35462). Briefly: HTS Assay for Allosteric Antagonists of the Human D2 Dopamine Receptor: SAR in D3 Beta Arrestin Assay. Conditions: DiscoveRx PathHunter D3 beta-arrestin, luminescence, 90 min; series mostly up to 57.1 µM. An excerpt:
There is great interest in identifying small molecule ligands for G-protein coupled receptors (GPCRs) as nearly 50% of all FDA-approved drugs target these important receptor proteins. […] Amongst the dopamine receptors (DARs), the D2 is arguably one of the most validated drug targets in neurology and psychiatry. For instance, all receptor-based antiparkinsonian drugs primarily work via stimulating the D2 DAR, whereas all FDA-approved antipsychotic agents are antagonists of this receptor. The D2 DAR is also therapeutically targeted in other disorders such as restless legs syndrome, tardive dyskinesia, Tourette's syndrome, and hyperprolactinemia. […] This is an selectivity assay to test the lead compounds against the D3 receptor, using a beta arrestin assay. NIH Molecular Libraries Probe Production Network [MLPCN] NIH Chemical Genomics Center [NCGC] Grant: NS0676421 PI Name: David Sibley, National Institutes of Neurological Disorders and Stroke
DiscoveRx D3 cells were thawed from frozen stock and seeded at 2,100 cells/ 3 uL/well media (DiscoveRx Plating Reagent 2) with MultiDrop Combi dispenser (Thermo Scientific, Logan, UT) onto white tissue culture treated 1536-well Aurora plates (Brooks Automation, Chelmsford, MA) and allowed to attach overnight at 37 deg C, 5% CO2. Next, 23 nL/well of compound solutions in DMSO were added with a pintool transfer (Kalypsis, San Diego, CA). As the positive control, 1 uL/well dopamine (EC100, 57 uM final concentration) diluted in buffer (HBSS + 10 mM HEPES + SMB + 0.1% Tween-20) was dispensed to 1 column of each plate. The rest of the plate was dispensed with buffer only, 1 uL/well as well. The cells were stimulated by compounds or dopamine control for 90 minutes at 37 deg C, 5% CO2, after which 1.5 ul/well of DiscoveRx detection reagent was added with BioRAPTR FRD dispenser. The detection reagent was prepared by mixing of Galacton Star Substrate, Emerald II solution and PathHunter buffer (supplied by the assay kit) together at 1:5:19 proportion accordingly just prior to dispensing. The plates were incubated at ambient temperature for 1 hour and then the luminescent signal was read on ViewLux plate reader (PerkinElmer, Waltham, MA).
In the case of `CCN1C(=O)c2ccccc2[S@](=O)c2ccc(C(=O)N[C@H](C)c3ccc(Br)cc3)cc21`, the Potency is 9.13 µM (active).
As to `CN1C(=O)c2ccccc2[S@](=O)c2ccc(C(=O)NCCc3cccs3)cc21`, the Potency is 12.9 µM (active).
Under `CCN1C(=O)c2ccccc2[S@](=O)c2ccc(C(=O)NCc3ccc(F)cc3)cc21` stands 3.24 µM (active).
Under `CN1C(=O)c2ccccc2S(=O)c2ccc(C(=O)NCCc3cccs3)cc21` (stereo not drawn) stands 20.4 µM (active); under `CN1C(=O)c2ccccc2[S@](=O)c2ccc(C(=O)NCc3cccnc3)cc21`, 14.5 µM (active).
For `CN1C(=O)c2ccccc2[S@@](=O)c2ccc(C(=O)NCCc3cccs3)cc21` the value was “inactive”.
For `CCN1C(=O)c2ccccc2S(=O)c2ccc(C(=O)NCc3ccc(OC)cc3)cc21` (stereo not drawn), the Potency is 5.76 µM (active).
Consider `CCN1C(=O)c2ccccc2[S@](=O)c2ccc(C(=O)NCc3ccc(OC)cc3)cc21`, for which the Potency was 2.89 µM (active).
As to `CCN1C(=O)c2ccccc2[S@](=O)c2ccc(C(=O)NCc3ccc(C#N)cc3)cc21`, the Potency was 1.62 µM (active).
For `CN1C(=O)c2ccccc2[S@](=O)c2ccc(C(=O)NCc3ccc(Br)cc3)cc21` the value was 4.58 µM (active); for `OC1(c2ccc(Cl)cc2)CCN(Cc2c[nH]c3ccccc23)CC1`, 0.0646 µM (active).
Under `CN1C(=O)c2ccccc2[S@](=O)c2ccc(C(=O)NCc3ccc(Cl)cc3)cc21` stands 10.2 µM (active); under `CN1C(=O)c2ccccc2[S@](=O)c2ccc(C(=O)NCCN3CCCC3)cc21`, 4.58 µM (active).
